Data taken from PubChem BioAssay (NCATS).
Inconclusive results are not listed. Values without a mark were called inactive. The source made the active and inactive calls. Calls come from the whole dose curve; as a rule, active = well fitted activation curve with a large enough effect; inconclusive = small, poorly fitted or top-dose-only effect; inactive = no such curve, though single readings can be large or run the other way. Starred links: 1 amine or outer side, 2 acyl side, 3 side chain; linkers in the order of their positions; H or OH if unused. Positions of bridges follow the written chain, without caps; N, C: chain ends. Non-standard residues stand in square brackets, D forms with d. Residues, ends and D or L forms follow the SMILES beside them. ξ: configuration not given here. *: point of attachment. X11 = NC1=NCCC(C(N[*:1])C(=O)[*:2])N1; ΔAla(3-NHCONH2) = NC(=O)NC=C(N)C(=O)O; ξβ3hOrn = NCCCC(N)CC(=O)*; Dap = NC[CH](N)C(=O)O

Molecular target: Cellular tumor antigen p53 (Homo sapiens) (UniProt P04637)
Sequence (P04637 whole entry, looked up): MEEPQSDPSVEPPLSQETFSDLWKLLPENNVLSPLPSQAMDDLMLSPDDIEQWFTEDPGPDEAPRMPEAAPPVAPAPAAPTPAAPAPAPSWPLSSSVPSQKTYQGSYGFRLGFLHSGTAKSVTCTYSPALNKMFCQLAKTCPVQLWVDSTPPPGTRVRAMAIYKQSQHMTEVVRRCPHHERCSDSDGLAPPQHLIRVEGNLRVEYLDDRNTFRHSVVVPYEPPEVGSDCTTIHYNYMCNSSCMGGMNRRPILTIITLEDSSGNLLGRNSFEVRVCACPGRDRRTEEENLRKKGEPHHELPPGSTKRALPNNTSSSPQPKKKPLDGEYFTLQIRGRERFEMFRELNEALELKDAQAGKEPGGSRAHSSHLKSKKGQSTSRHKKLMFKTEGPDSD
Test: Primary qHTS for small molecule compounds that upregulate eGFP-tagged delta133p53alpha (in N-terminal) cells. (AID 2060322); note: nearly all actives have a fitted effect of over 75% in size;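 for activation: series mostly up to about 56 µM; 0% = DMSO vehicle and 100% = reference activator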
Settings: NCI-H358 eGFP-delta133p53alpha fluorescence, 24 h; activation: active compounds read high
How it was run: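 NCI-H358 cells pre-induced 24 h with 10 ng/ml doxycycline for eGFP-delta133p53alpha, plated dox-free and exposed 24 h at 37C to titrated compounds. Fixed, Hoechst-stained; gated GFP peak intensity by laser scanning cytometry, normalized to DMSO (0%) and 57.5 uM 5-azacytidine (100%).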
Potency is the fitted concentration of half-maximal effect.

Q: With `NCCCC(N)CC(=O)NCC1NC(=O)C(CO)NC(=O)C(N)CNC(=O)C(C2CCN=C(N)N2)NC(=O)C(=CNC(N)=O)NC1=O` (stereo not drawn) (H-[Dap]S[Dap](ξβ3hOrn)[ΔAla(3-NHCONH2)][X11]; lactam 1-C; configuration not given here) as the compound, how does the activation read?
A: -4.18%

Q: For `Cc1c(-c2cccc3c(CCCOc4cccc5ccccc45)c(C(=O)O)n(Cc4cccnc4)c23)c(COc2ccc(N3CCN([S+](=O)([O-])N(C)C)CC3)cc2)nn1C`, which activation is on record?
A: -39.2%

Q: How did the activation turn out when `COc1ccc(/C(C)=C/C(=O)O)c(OC)c1` was run?
A: -10.7%

Q: For `C[C@H](NCc1ccc(OCc2cccc(F)c2)cc1)C(N)=O`, which Potency is on record?
A: 24.3 µM (active)

Q: Which activation does the source give for `C/C=C(/C(=C/C)c1ccc(O)cc1)c1ccc(O)cc1` here?
A: 15.1%

Q: For `CC(=O)Nc1cccc(O)c1`, which activation is on record?
A: -4.18%

Q: For `CC(=O)[C@H]1CC[C@H]2[C@@H]3C[C@H](C)C4=CC(=O)CC[C@]4(C)[C@H]3[C@@H](O)C[C@]12C`, which activation is on record?
A: -15.9%

Q: For `CC(CNC1CCCCC1)OC(=O)c1ccccc1` (stereo unspecified), which activation is on record?
A: -9.21%

Q: How did the activation turn out when `COc1c(N2C[C@@H]3CCCN[C@@H]3C2)c(F)cc2c(=O)c(C(=O)O)cn(C3CC3)c12` was run?
A: 4.18%

Q: For `CCCCC(=O)OCC(=O)[C@H]1[C@H](C)C[C@H]2[C@@H]3C[C@H](F)C4=CC(=O)C=C[C@]4(C)[C@@]3(F)[C@@H](O)C[C@@]21C`, which activation is on record?
A: -6.21%

Q: `CCN(CC)CCOC(=O)C(c1ccccc1)c1ccccc1` was tested. Which activation did it give?
A: -8.47%

Q: With `Cc1ccc2c(c1)c1c3n2CCNC3CCC1` (stereo unspecified) as the compound, how does the activation read?
A: -0.837%

Q: `CCC[C@@H](NC(=O)[C@@H]1[C@H]2CCC[C@@H]2CN1C(=O)[C@@H](NC(=O)[C@@H](NC(=O)c1cnccn1)C1CCCCC1)C(C)(C)C)C(=O)C(=O)NC1CC1` was tested. Which activation did it give?
A: 19.1%

Q: `COc1ccc2ccc(=O)oc2c1CC=C(C)C` was tested. Which activation did it give?
A: -15%

Q: How did the activation turn out when `CC(C)(O)CC[C@@H](O)[C@](C)(O)[C@H]1CC[C@@]2(O)C3=CC(=O)[C@@H]4C[C@@H](O)[C@@H](O)C[C@]4(C)[C@@H]3CC[C@]12C` was run?
A: -14.8%

Q: For `CCOc1ccccc1C(N)=O`, which activation is on record?
A: -11.9%

Q: `NS(=O)(=O)c1cc(C2(O)NC(=O)c3ccccc32)ccc1Cl` (stereo unspecified) was tested. Which activation did it give?
A: -33.3%

Q: How did the activation turn out when `Nc1ccc(S(=O)(=O)Nc2ccccc2)cc1` was run?
A: -15.9%

Q: `CCOC(=O)[C@H]1O[C@H]1C(=O)N[C@@H](CC(C)C)C(=O)NCCC(C)C` was tested. Which activation did it give?
A: 17.3%

Q: With `CC=CCC=CCCC(=O)[C@H]1O[C@@H]1C(N)=O` as the compound, how does the activation read?
A: -3.35%

Q: With `CC1=C(C(=O)O)N2C(=O)[C@@H](NC(=O)[C@H](N)c3ccc(O)cc3)[C@H]2SC1` as the compound, how does the activation read?
A: 0%

Q: For `Cc1c(F)cc2c(=O)c(C(=O)O)cn3c2c1CCC3C` (stereo unspecified), which activation is on record?
A: 16.7%

Q: Which activation does the source give for `CCC(=O)O[C@]1(C(=O)CO)CC[C@H]2[C@@H]3CCC4=CC(=O)CC[C@]4(C)[C@@H]3CC[C@@]21C` here?
A: 38%

Q: Which activation does the source give for `O=C(O)C(=O)Nc1cccc(C2=NN=N[N]2)c1` here?
A: 19.6%

Q: With `Nc1ncnc2nc[nH]c12` as the compound, how does the activation read?
A: 18.4%

Q: With `C[C@]12CC[C@H](O)CC1=CC[C@@H]1[C@H]2CC[C@]2(C)C(c3cccnc3)=CC[C@H]12` as the compound, how does the activation read?
A: -11.6%

Q: With `NC[C@H]1O[C@H](O[C@H]2[C@H](O)[C@@H](O[C@H]3O[C@H](CO)[C@@H](O)[C@H](N)[C@H]3O)[C@H](N)C[C@@H]2N)[C@H](N)[C@@H](O)[C@@H]1O` as the compound, how does the activation read?
A: -10.7%

Q: For `O=C(C=Cc1ccc(O)cc1)c1ccc(O)cc1O`, which activation is on record?
A: -12.8%

Q: How did the activation turn out when `CN(N=O)C(=O)N[C@H]1C(O)OC(CO)[C@@H](O)[C@H]1O` (stereo partly specified) was run?
A: 25.8%

Q: How did the activation turn out when `COc1ccc2cc(CCC(C)=O)ccc2c1` was run?
A: -16.4%

Q: With `Nc1ccncc1N` as the compound, how does the activation read?
A: 21.8%

Q: How did the Potency turn out when `COc1cc2nc(-c3cc(F)ccc3O)nc(N[C@@H]3CNC[C@@H]3C(C)(C)O)c2cc1OC` was run?
A: 34.3 µM (active)

Q: For `COC(=O)c1cc(S(N)(=O)=O)ccc1OC`, which activation is on record?
A: -3.95%

Q: How did the activation turn out when `O=C(CS(=O)Cc1ccco1)NC/C=C\COc1cc(CN2CCCCC2)ccn1` (stereo unspecified) was run?
A: -5.08%

Q: With `CC1(C)CCC[C@@]2(C)[C@@H]1CC[C@@]1(C)OC(=O)C[C@H]21` as the compound, how does the activation read?
A: -11.9%

Q: For `C=CC(=O)Nc1cc(NC(=O)c2ccc(C)c(NC(=O)c3ccno3)c2)cc(C(F)(F)F)c1`, which activation is on record?
A: 4.58%
